Data: PubChem BioAssay (NCATS)
Records with an inconclusive call do not appear. Calls of active or inactive are those of the source. The call rests on the fitted dose curve; in most records, active means well fitted curve in the direction sought with a large enough effect; inconclusive means small, poorly fitted or top-dose-only effect, or another doubt; inactive means no such curve, though single readings can be large; an effect the other way counts as inactive or inconclusive.

Legend:
[1] = target: Aldehyde dehydrogenase, mitochondrial (Homo sapiens) (UniProt P05091); test: qHTS for Inhibitors of the Aldehyde Dehydrogenase Family (ALDH2) Primary screen (AID 2061308);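 further: plate controls were vehicle for no effect and reference inhibitor for full effect; nearly all actives have a fitted effect of over 55% in size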
[2] = target: Retinaldehyde dehydrogenase 3 (Homo sapiens) (UniProt P47895); test: qHTS for Inhibitors of the Aldehyde Dehydrogenase Family (ALDH1A3) Primary screen (AID 2061315);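 further: plate controls were DMSO vehicle for no effect and reference inhibitor for full effect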
[3] = BET inhibitor-based combinations targeting novel dependencies in MECOM-rearranged (r) AML: SET-2 cell line (AID 2202231); details: SET-2 AML cells viability, CellTiter-Glo luminescence, 48 h; viability: hits give low values, concentration not given here; further: nearly all actives have a fitted effect of over 35% in size; further: potency means the concentration at half of the fitted maximal effect;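 on viability: plate controls were DMSO treated cells for no effect and wells without cells for full effect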
In short: (§1)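 Here, 11-point titrations of each agent were applied to 500 seeded cells and incubated 48 hr; CellTiter-Glo signal, scaled against DMSO and empty wells, was integrated as AUC, then Z-scored within the individual line.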

[4] = BET inhibitor-based combinations targeting novel dependencies in MECOM-rearranged (r) AML: MV-4-11 cell line (AID 2202233); further: nearly all actives have a fitted effect of over 45% in size; further: potency means the concentration at half of the fitted maximal effect
In short: (§2)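 Normalized to DMSO and empty-well controls, the luminescence data from CellTiter-Glo after 48 hr drug exposure were fitted across 11 concentrations. Reported metrics are area under the dose-response curve and its Z-transformed form.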

[5] = BET inhibitor-based combinations targeting novel dependencies in MECOM-rearranged (r) AML: HNT-34 cell line (AID 2202234); further: nearly all actives have a fitted effect of over 35% in size; further: potency means the concentration at half of the fitted maximal effect
In short: as §2

[6] = BET inhibitor-based combinations targeting novel dependencies in MECOM-rearranged (r) AML: UCSD-AML1 cell line (AID 2202235); further: nearly all actives have a fitted effect of over 40% in size; further: potency means the concentration at half of the fitted maximal effect
In short: as §2

[7] = BET inhibitor-based combinations targeting novel dependencies in MECOM-rearranged (r) AML: AML-191 cell line (AID 2202236; further: nearly all actives have a fitted effect of over 35% in size; further: potency means the concentration at half of the fitted maximal effect)
In short: as §1

[8] = BET inhibitor-based combinations targeting novel dependencies in MECOM-rearranged (r) AML: AML-194 cell line (AID 2202237; further: nearly all actives have a fitted effect of over 40% in size; further: potency means the concentration at half of the fitted maximal effect)
In short: as §1

[9] = BET inhibitor-based combinations targeting novel dependencies in MECOM-rearranged (r) AML: OCI-AML3 cell line (AID 2202232); details: Potency: OCI-AML3 viability; further: nearly all actives have a fitted effect of over 35% in size; further: potency means the concentration at half of the fitted maximal effect
In short: as §1

CCCOc1ccn2c(C(C)=O)cc(-c3ccccc3S(C)(=O)=O)c2c1
active: Potency [4] 18600 nM | Potency [5] 18600 nM | Potency [7] 18600 nM
inactive: Potency [1] | Potency [2] | viability [3] 93% | Potency [6] | Potency [8]

CCc1cc2c(cc1N1CCC(N3CCOCC3)CC1)C(C)(C)c1[nH]c3cc(C#N)ccc3c1C2=O
inactive: Potency [1] | Potency [2] | viability [3] 88.5% | Potency [6]

Cc1nc(N)sc1-c1ccnc(Nc2ccc(N3CCOCC3)cc2)n1
active: Potency [3] 5250 nM | Potency [9] 11800 nM | Potency [4] 186 nM | Potency [5] 2350 nM | Potency [6] 833 nM | Potency [7] 7420 nM | Potency [8] 4170 nM
inactive: Potency [1]

C[C@@H]1O[C@@H](O[C@H]2[C@H](OC(=O)[C@]34CCC(C)(C)C[C@H]3C3=CCC5[C@@]6(C)C[C@H](O)[C@H](O[C@@H]7O[C@H](CO)[C@@H](O[C@H]8OC[C@](O)(CO)[C@H]8O)[C@H](O)[C@H]7O)[C@@](C)(CO)C6[C@H](O)C[C@@]5(C)[C@]3(C)C[C@H]4O)OC[C@H](O)[C@@H]2O)[C@H](O)[C@H](O)[C@H]1O[C@@H]1OC[C@@H](O)[C@H](O[C@@H]2OC[C@](O)(CO)[C@H]2O)[C@H]1O (stereo partly specified)
inactive: activity change, negative = inhibition [1] 8.6% [at 11.2 µM] | activity change, negative = inhibition [2] -7.49% [at 11.2 µM]

CC(=O)O[C@@H]1CC[C@@]2(C)[C@H](CC[C@@H]3[C@@H]2C[C@H](OC(C)=O)[C@]2(C)[C@@H](C(C)=O)CC[C@@H]32)C1
inactive: Potency [1] | Potency [2]

CCOc1cc2ncc(C#N)c(Nc3ccc(F)c(Cl)c3)c2cc1NC(=O)/C=C/CN(C)C
active: Potency [3] 5900 nM | Potency [9] 4170 nM | Potency [4] 934 nM | Potency [5] 296 nM | Potency [6] 1480 nM | Potency [7] 4680 nM | Potency [8] 5250 nM
inactive: Potency [1] | Potency [2]

Cc1ncc(NC(=O)c2ccc(CN3CCN(C)CC3)c(C(F)(F)F)c2)cc1Nc1nccc(-c2cccnc2)n1
inactive: Potency [1] | Potency [2] | Potency [6]
active: Potency [3] 23500 nM | Potency [9] 14800 nM | Potency [4] 3320 nM | Potency [5] 29.5 nM | Potency [8] 23500 nM

COc1ccc(Cl)c(Nc2ncnc3cc(OCC4CCN(C)CC4)c(OC)cc23)c1
active: Potency [9] 29500 nM | Potency [4] 5900 nM | Potency [5] 742 nM | Potency [7] 23500 nM
inactive: Potency [1] | Potency [2]

Fc1ccc(-c2nc(-c3ccccc3F)[nH]c2-c2ccncc2)cc1
inactive: Potency [1] | Potency [2] | Potency [9] | Potency [4] | Potency [5] | Potency [7] | Potency [8]
active: Potency [6] 4170 nM

c1ccc(-c2ccc(CNc3nc(-c4ccccn4)nnc3-c3ccccc3)cc2)cc1
inactive: Potency [1] | Potency [2]
active: Potency [3] 2350 nM | Potency [9] 1320 nM | Potency [4] 1180 nM | Potency [5] 1320 nM | Potency [6] 1050 nM | Potency [7] 934 nM | Potency [8] 1050 nM

CN(NC(=O)CC(=O)NN(C)C(=S)c1ccccc1)C(=S)c1ccccc1
active: Potency [9] 52.5 nM | Potency [5] 14.8 nM | Potency [6] 59 nM | Potency [7] 37.2 nM | Potency [8] 41.7 nM
inactive: Potency [1] | Potency [2]

COc1ccc(-c2cnc3c(-c4cccc5ncccc45)cnn3c2)cc1
inactive: Potency [1] | Potency [2] | viability [3] 119% | Potency [5] | Potency [6] | Potency [7] | Potency [8]
active: Potency [4] 7420 nM

Cc1nc2ccc(-n3ncc(C(=O)c4cc5ccccc5[nH]4)c3N)cc2[nH]1
active: Potency [4] 6610 nM | Potency [8] 16600 nM
inactive: Potency [1] | Potency [2]

COCCOc1ccc2c(c1)ncn2-c1ccc2cccc(N3CCC(N)CC3)c2n1
active: Potency [9] 9340 nM | Potency [4] 18.6 nM | Potency [5] 7420 nM | Potency [6] 5250 nM | Potency [7] 2090 nM | Potency [8] 2350 nM
inactive: Potency [1] | Potency [2]

COc1cc2c(NC3CCN(C(C)C)CC3)nc(C3CCCCC3)nc2cc1OCCCN1CCCC1
active: Potency [4] 8330 nM | Potency [5] 11800 nM | Potency [6] 11800 nM | Potency [7] 20900 nM | Potency [8] 14800 nM
inactive: Potency [1] | Potency [2]

CS(=O)(=O)N1CCc2c(-c3cnc(N)nc3)nc(N3CCOCC3)nc21
active: Potency [4] 4680 nM | Potency [6] 662 nM
inactive: Potency [1] | Potency [2]

CC[C@@H]1C(=O)N(C)c2cnc(Nc3ccc(C(=O)NC4CCC(N5CCN(CC6CC6)CC5)CC4)cc3OC)nc2N1C(C)C (stereo partly specified)
active: Potency [3] 148 nM | Potency [9] 59 nM | Potency [4] 118 nM | Potency [6] 166 nM | Potency [7] 166 nM | Potency [8] 93.4 nM
inactive: Potency [1] | Potency [2]

CN(C)C/C=C/C(=O)Nc1ccc(C(=O)Nc2cccc(Nc3ncc(Cl)c(-c4c[nH]c5ccccc45)n3)c2)cc1
active: Potency [3] 662 nM | Potency [9] 83.3 nM | Potency [5] 118 nM | Potency [6] 132 nM | Potency [8] 296 nM
inactive: Potency [1] | Potency [2]

CNC(=O)c1ccc(Nc2ncc(C(F)(F)F)c(NCc3nccnc3N(C)S(C)(=O)=O)n2)cc1
active: Potency [3] 3320 nM | Potency [9] 4680 nM | Potency [4] 296 nM | Potency [5] 1860 nM | Potency [6] 2630 nM | Potency [7] 2950 nM | Potency [8] 3720 nM
inactive: Potency [1] | Potency [2]
